Source: PubChem (National Center for Advancing Translational Sciences (NCATS))
EPAC2 antag = EPAC2 (human) antagonism | Q8WZA2 | EPAC2 GEF exchange of Rap1B-BODIPY-GDP, fluorescence | Potency, µM (doses to about 114 µM), inactives show at the highest dose activity, negative = inhibition, actives largely listed as inhibitors | 360,000 tested, 0.18% active; further: potency means the concentration at half of the fitted maximal effect; on the % scale 0 is the no-effect control and ±100 the full control effect; nearly all actives have a fitted effect of over 45% in size
EPAC1 ag = activates human EPAC1 exchange factor | Potency, µM (doses to about 154 µM), for the others: at the highest dose activation, actives largely listed as activators | 360,000 tested, 0.073% active | EPAC1 agonist qHTS, biochemical assay; response scale: 100% = response to 6.5 mM cAMP | O95398; further: potency means the concentration at half of the fitted maximal effect; nearly all actives have a fitted effect of over 60% in size
Target sequence (O95398 whole entry, looked up): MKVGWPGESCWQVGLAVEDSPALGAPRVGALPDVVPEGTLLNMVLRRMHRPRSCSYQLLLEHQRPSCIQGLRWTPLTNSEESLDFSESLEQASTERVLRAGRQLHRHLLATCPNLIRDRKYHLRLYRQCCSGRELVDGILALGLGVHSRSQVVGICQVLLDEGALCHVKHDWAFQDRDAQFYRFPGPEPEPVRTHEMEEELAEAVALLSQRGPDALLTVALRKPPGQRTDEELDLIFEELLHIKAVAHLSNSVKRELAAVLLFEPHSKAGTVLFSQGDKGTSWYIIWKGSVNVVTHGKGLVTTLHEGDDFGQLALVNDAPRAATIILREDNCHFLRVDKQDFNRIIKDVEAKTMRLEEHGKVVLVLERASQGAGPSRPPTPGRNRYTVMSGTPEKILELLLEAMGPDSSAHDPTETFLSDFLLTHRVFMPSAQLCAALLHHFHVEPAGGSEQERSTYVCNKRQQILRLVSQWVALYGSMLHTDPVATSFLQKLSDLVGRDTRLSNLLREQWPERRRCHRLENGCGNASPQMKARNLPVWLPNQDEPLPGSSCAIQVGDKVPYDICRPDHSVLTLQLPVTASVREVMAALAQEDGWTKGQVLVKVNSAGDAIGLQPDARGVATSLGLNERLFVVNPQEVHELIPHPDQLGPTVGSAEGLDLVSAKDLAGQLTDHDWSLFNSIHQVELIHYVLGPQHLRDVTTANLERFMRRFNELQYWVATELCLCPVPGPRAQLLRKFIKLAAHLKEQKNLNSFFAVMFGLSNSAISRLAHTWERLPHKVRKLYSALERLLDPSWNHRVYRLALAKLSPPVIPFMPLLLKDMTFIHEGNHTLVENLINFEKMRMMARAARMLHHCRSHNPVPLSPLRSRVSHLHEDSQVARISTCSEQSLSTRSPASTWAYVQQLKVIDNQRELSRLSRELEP
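Nucleotide exchange assay: 100 nM EPAC1 with 250 nM Rap1B loaded with BODIPY-GDP and 50 uM GDP, room temperature. Fluorescence (480/540 nm) read every 5 min for 30 min; signal change normalized to 6.5 mM cAMP as full agonist.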
EPAC1 antagonist = antagonists of human EPAC1; Potency, µM (top dose mostly 115 µM), for the others: at the top dose activity change, negative = inhibition, hits mostly inhibitors; O95398; AID 720709; EPAC1 GEF assay, Rap1b-BODIPY-GDP exchange fluorescence; 360,000 tested, 0.14% active;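 further: potency means the concentration at half of the fitted maximal effect; plate controls were vehicle for no effect and positive control for full effect; nearly all actives have a fitted effect of over 50% in size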
FBPA coupling cs = inhibits coupling enzyme system, counter-screen for aldolase hits; coupling enzyme system counterscreen, AmpLite Red fluorescence; 290,000 tested, 0.67% active; activity change, negative = inhibition, % at 58.2 µM, hits read low; AID 2472; in the data active means activity change below about -30%; further: on the % scale 0 is the no-effect control and ±100 the full control effect
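Counterscreen of the coupled detection system alone, without aldolase: glyceraldehyde-3-phosphate coupling enzymes plus AmpLite Red readout. Compounds at 57.5 uM final, 10 min RT preincubation, 20 min RT reaction, fluorescence 525/598 nm.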
USP1 inh = blocks the human USP1/UAF1 deubiquitinase complex | 390,000 tested, 0.23% active | recombinant USP1/UAF1, Ub-Rhodamine cleavage fluorescence | AID 743255 | Potency, µM (series often up to 57.1 µM), for inactives: top-dose activity change, negative = inhibition, hits mostly inhibitors; further: potency means the concentration at half of the fitted maximal effect; on the % scale 0 is the no-effect control and ±100 the full control effect; nearly all actives have a fitted effect of over 60% in size
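High-throughput fluorogenic screen: 1nM USP1/UAF1 complex, Ub-Rho substrate 150nM final, 50mM HEPES pH 7.8 with 0.5mM EDTA, 0.1 mg/ml BSA, 1mM TCEP and 0.01% Tween-20.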
EPAC2 ag = agonists of human EPAC2 (RAPGEF4); Potency, µM (series often up to 154 µM), for inactives: at the top dose activation, usual class: activators; AID 720711; 360,000 tested, 0.079% active; EPAC2 activation, biochemical qHTS; response scale: 100% = 6.5 mM cAMP response; Q8WZA2; further: potency means the concentration at half of the fitted maximal effect; nearly all actives have a fitted effect of over 50% in size
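Compounds were added across a concentration range to EPAC2 (100 nM), RAP1B-BODIPY-GDP (250 nM) and GDP (50 uM). After 5 min at room temperature, fluorescence was recorded at 5-min intervals for 30 min.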
The depositor's hits bear a star; u = inconclusive; x = no result shown; ! = a repeat was not active. The list is not random: actives were taken first. Their share in the collection is about 0.87%. Unless noted, the call rests on the fitted dose curve; in most records, active means well fitted curve in the direction sought with a large enough effect; inconclusive means small, poorly fitted or top-dose-only effect, or another doubt; inactive means no such curve, though single readings can be large; an effect the other way counts as inactive or inconclusive.

SMILES	EPAC2 antag	EPAC1 ag	EPAC1 antagonist	FBPA coupling cs	USP1 inh	EPAC2 ag
COc1ccc(C(C)=O)cc1COc1ccc(F)cc1	56µM*	15%	-30%	-5	-10%	14%
CN1CCN(c2nc(-c3cccs3)cs2)CC1	-5%	7%	-4%	2	-3%	1%
CC(=O)Nc1ccc2nc3ccccc3nc2c1	5%	4%	-3%	-33*	-3%	2%
COc1ccc(N2CCCn3c2nc2c3c(=O)n(CCN3CCOCC3)c(=O)n2C)cc1	11%	6%	7%	0	-18%	1%
Cc1ccc(-c2ccccc2NC(=O)CS(=O)CC(=O)Nc2ccc(C)c(Cl)c2)o1 (stereo not given)	-16%	12%	-16%	2	u	-7%
Cc1nc(C)c(-c2ccc(SCc3ccc([N+](=O)[O-])cc3)nn2)s1	-7%	-6%	-15%	x	-3%	-2%
COc1ccc2[nH]c(=O)c(CNc3ccccc3C)cc2c1	-5%	2%	u	-27	-26%	-2%
CC(=O)c1ccc(NC(=O)CC2Nc3cccc4cccc(c34)NC2=O)cc1 (stereo not given)	7%	6%	-18%	-31*	-23%	9%
C=CCSc1nc(-c2ccc(OC)cc2)c(C#N)c(=O)n1CC=C	40µM*	-4%	-7%	5	u	-3%
Cc1cccc(C)c1OCC(=O)OCC(=O)c1ccc2c(c1)NC(=O)CO2	-6%	10%	-1%	-2	-7%	4%
O=C(CCc1ccc(S(=O)(=O)N2CCOCC2)cc1)N/N=C/c1ccc(F)cc1F	29%	-8%	-24%	5	-16%	7%
C=CCn1c(O)c(CN2CCCCC2)c(C)c(C#N)c1=O	0%	6%	-4%	-33*	u	3%
NS(=O)(=O)c1cccc2cccnc12	2%	-11%	-1%	0	-20%	8%
COc1ccc(NC(=O)/C(C#N)=C\c2ccc(N3CCOCC3)o2)cc1	1%	24%	-17%	0	u	19%
Cc1c[nH]c2cccc(OCC(O)CNC(C)(C)C)c12 (stereo not given)	0%	9%	-3%	-35*	-3%	2%
O=[N+]([O-])c1ccc(Sc2cccc3cccnc23)cc1	-1%	14%	8%	-42*	-3%	11%
C=Cc1ccc(Cn2c(C)c(C(=O)NCc3cccc([N+](=O)[O-])c3)sc2=O)cc1	3%	-6%	-13%	x	x	7%
O=C1/C(=N\S(=O)(=O)c2cccs2)C([n+]2ccccc2)=C([O-])c2ccccc21	12%	-7%	-9%	-51*	u	-6%
COCCn1nnnc1C(C(C)C)N(Cc1ccccc1)Cc1cc2cc(OC)ccc2[nH]c1=O (stereo not given)	-11%	14%	-20%	-3	-7%	17%
COc1ccc(NS(=O)(=O)c2ccc(O)c(NC(=O)c3cc4c(C)nn(-c5ccc(F)cc5)c4s3)c2)cc1	-4%	-17%	50µM*	1	u	-8%
COc1ccc(OC)c(NC(=O)CN(C)S(=O)(=O)c2ccc3nc(C)sc3c2)c1	0%	0%	1%	2	-10%	-7%
Oc1ccccc1-c1nc(NCc2cccnc2)c2ccccc2n1	-12%	19%	-12%	-7	-4%	3%
COc1cc2c(C#N)c(N3CCN(C)CC3)nc(N)c2c(N)n1	x	x	x	-13	x	x
CCN(CC)C(=O)c1sc2nc(-c3cccs3)cc(-c3ccc(Cl)cc3)c2c1N	55%	u	17%	4	28µM*	-11%
CCOC(=O)NC(=O)c1cn(-c2ccc(OC)cc2)c(=O)[nH]c1=O	10%	0%	0%	1	5%	5%
SMILES	EPAC2 antag	EPAC1 ag	EPAC1 antagonist	FBPA coupling cs	USP1 inh	EPAC2 ag
CNCc1ccccc1Sc1ccc(O)c(O)c1	-3%	-7%	-14%	-40*	-5%	7%
Oc1ccc(NCc2ccc(OCc3ccccc3Cl)cc2)cc1	x	x	x	x	32µM*	x
COc1cc(NCc2ccccc2)c2ncn(C(C)C)c2c1	-16%	3%	-8%	x	u	8%
COc1cccc(OC)c1OC(=O)/C=C/c1ccc(C)o1	56µM*	2%	-13%	0	u	14%
CC(=O)c1cc(C#N)c(N(C)Cc2ccccc2)nc1C	50µM*	13%	-28%	0	-11%	14%
COc1ccc(-n2c(N)c(C#N)c3ccc([N+](=O)[O-])cc3c2=O)cc1	17%	5%	-4%	-42*	-13%	-11%
Cc1nn(C)cc1CNCc1ccc(OCC(O)CN(C)Cc2ccccc2)cc1 (stereo not given)	7%	2%	-2%	2	-12%	-6%
CCOC(=O)Nc1c(O)ccc2oc(C)c(-c3ccccc3)c12	0%	3%	-4%	-57*	-7%	2%
Cc1csc2nc(CSc3nc4ccccc4o3)cn12	3%	-2%	6%	-51*	-6%	11%
CCN1C(=O)/C(=C/c2ccc(OCc3ccc(C(=O)O)cc3)c(Cl)c2)NC1=S	26%	4%	89µM*	10	-27%	11%
COc1cc(S(=O)(=O)Nc2ccc(C)cc2)ccc1N=Cc1c(C)c(C#N)c(=O)n(C)c1O	-14%	u	-4%	-5	u	-17%
COc1ccc(N=Cc2c(O)ccc3ccccc23)cc1	u	u	14%	-23	u	-44%
COc1cccc(N/N=C/c2cccc(Br)c2O)c1	-14%	14%	-3%	3	-5%	7%
O=C(NC1CCCCCC1)c1ccccc1-c1ccccc1	-4%	2%	5%	3	-3%	-5%
O=[N+]([O-])c1c(NCc2ccccc2)cc(N2CCc3ccccc3C2)c2nonc12	6%	15%	-8%	-40*	-13%	0%
COc1ccccc1-c1cc(=O)c2cc(O)ccc2o1	x	x	x	2	x	x
Nc1cccc2c(O)cc(S(=O)(=O)O)cc12	-30%	u	-21%	x	25µM*	u
CCNc1ccccc1CP(=O)(c1ccccc1)c1ccccc1O (stereo not given)	2%	14%	24%	-58*	u	7%
O=C(O)c1ccc2c(c1)[C@@H]1C=CC[C@@H]1[C@H](c1ccccn1)N2	1%	8%	5%	x	32µM*	12%
Cc1ccc(S(=O)(=O)NC2=C(N3CCN(Cc4ccccc4)CC3)C(=O)c3ccccc3C2=O)cc1	-4%	5%	10%	-34*	-6%	4%
CC(=O)OCCCNc1cc(Sc2ccc(C)cc2)c2nonc2c1[N+](=O)[O-]	10%	-3%	3%	-3	-21%	-2%
